Experiment [1] can be described thus: ATG_CRE_CIS: Attagene CIS-FACTORIAL HepG2 Assay for human cAMP Responsive Element (CRE) binding protein 3 (AID 2282926). The settings on record: HepG2 CRE cis-reporter, Attagene multiplexed mRNA; actives raise or lower the signal. Summed up:
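Induced reporter mRNA from a CRE cis element, measured in HepG2 among many multiplexed units at 24 h. Detection used RT-PCR plus capillary electrophoresis of fluorescent fragments; DMSO served as negative control.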

For experiment [2], the target named is CCAAT/enhancer-binding protein beta (Homo sapiens) (UniProt P17676). In words: ATG_C_EBP_CIS: Attagene CIS-FACTORIAL HepG2 Assay for human CCAAT/Enhancer Binding Protein (C/EBP) beta (AID 2282927). Conditions: HepG2 Attagene cis-factorial transcription factor reporter; actives raise or lower the signal. Put shortly: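 HepG2 transiently transfected with multiplexed reporter units under cis-regulatory promoters reporting endogenous C/EBPb activity. After 24 h exposure, reporter mRNA assayed by RT-PCR, fluorescent labelling, HpaI digestion and capillary electrophoresis; bidirectional fitting versus DMSO.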
Chain of CCAAT/enhancer-binding protein beta (Homo sapiens) (P17676 whole entry, looked up): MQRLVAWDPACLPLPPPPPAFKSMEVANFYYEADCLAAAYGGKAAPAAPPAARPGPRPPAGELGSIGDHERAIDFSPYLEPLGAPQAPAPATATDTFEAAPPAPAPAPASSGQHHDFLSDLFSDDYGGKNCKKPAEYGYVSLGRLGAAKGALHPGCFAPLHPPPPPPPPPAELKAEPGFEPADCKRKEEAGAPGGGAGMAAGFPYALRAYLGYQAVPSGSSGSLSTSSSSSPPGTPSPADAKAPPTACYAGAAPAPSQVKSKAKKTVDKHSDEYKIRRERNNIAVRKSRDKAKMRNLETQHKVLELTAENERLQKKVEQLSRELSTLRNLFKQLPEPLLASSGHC

The nature of experiment [3]: ATG_CMV_CIS: Attagene CIS-FACTORIAL HepG2 Assay for human CMV (Internal Marker) (AID 2282928).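 Note: endpoint acts as a background internal control marker rather than a target.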 Conditions: HepG2 CMV promoter reporter, transcription factor profiling; actives raise or lower the signal. Summed up: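 Reporter transcripts from transfected HepG2 cells are isolated after 24 h of chemical dosing, reverse-transcribed and amplified. Fragments labeled with 6-FAM are cut with HpaI and quantified by capillary electrophoresis; DMSO defines baseline.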

The nature of experiment [4]: ATG_DR4_LXR_CIS: Attagene CIS-FACTORIAL HepG2 Assay for human Liver X Receptor (LXR), DR4 submotif (AID 2282929). Conditions: HepG2 Attagene DR4 cis-reporter, mRNA transcription; actives raise or lower the signal. Put shortly:
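Transiently transfected HepG2 liver cells; cis-regulated reporters; 24 h dosing. RT-PCR plus CE read-out of reporter mRNA. DMSO baseline, bidirectional curve fitting.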

Experiment [5] concerns the target Aryl hydrocarbon receptor (Homo sapiens) (UniProt P35869). Kind of experiment: ATG_Ahr_CIS: Attagene CIS-FACTORIAL HepG2 Assay for human Aryl Hydrocarbon Receptor (Ahr) (AID 2282930). The settings on record: HepG2 AhR cis-factorial reporter transcription; actives raise or lower the signal. Summed up:
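HepG2 cells transiently transfected with cis-element-driven multiplexed reporter units; endogenous AhR activity read as reporter mRNA 24 h after dosing, via RT-PCR, 6-FAM labelling, HpaI digestion and capillary electrophoresis. Bidirectional fit relative to DMSO.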

The nature of experiment [6]: ATG_AP_1_CIS: Attagene CIS-FACTORIAL HepG2 Assay for human Activator Protein 1 (AP-1) (AID 2282931). The settings on record: HepG2 Attagene cis-factorial AP-1 reporter mRNA; actives raise or lower the signal. Summed up:
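We transfected HepG2 cells transiently with a set of cis-regulated reporter transcription units, dosed them for 24 h, and quantified reporter mRNA via RT-PCR and capillary electrophoresis, scoring gain or loss of signal relative to DMSO.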

A short description of experiment [7]: ATG_AP_2_CIS: Attagene CIS-FACTORIAL HepG2 Assay for human Activator Protein 2 (AP-2) (AID 2282932). The settings on record: HepG2 AP-2 cis-reporter, Attagene transcription factor profiling; actives raise or lower the signal. Put shortly:
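Liver-derived HepG2 line, cis-reporter system measuring endogenous factors; 24 h dosing; reporter mRNA detected by fluorescent RT-PCR and capillary electrophoresis.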

Experiment [8] in a line: ATG_BRE_CIS: Attagene CIS-FACTORIAL HepG2 Assay for human Bone Morphogenetic Protein (BMP) Response Element (BRE) (AID 2282933). The settings on record: HepG2 BMP response element reporter, Attagene transcription factor profiling; actives raise or lower the signal. Put shortly: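 Fluorescence-labelled reporter cDNA fragments, separated by capillary electrophoresis, gave the signal for this component of a 52-readout multiplex. HepG2 cells were transfected, exposed to chemicals for 24 h, and compared with DMSO using bidirectional fitting.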

The target of experiment [9] is Retinoic acid receptor alpha (Homo sapiens) (UniProt P10276). Kind of experiment: ATG_DR5_RAR_CIS: Attagene CIS-FACTORIAL HepG2 Assay for human Retinoic Acid Receptor Alpha (RARE), DR5 submotif (AID 2282934).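 For AC50: reporter responds to endogenous RAR alpha beta and gamma in HepG2 not RARA alone.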 Conditions: HepG2 Attagene cis-factorial RARE DR5 reporter, mRNA; actives raise or lower the signal. Summed up: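 HepG2 cells transiently transfected with multiplexed reporter units; DR5 cis-element drives reporter through endogenous transcription factors. After 24 h dosing, reporter mRNA quantified by RT-PCR, fluorescent labeling, HpaI digestion and capillary electrophoresis; bidirectional fitting versus DMSO.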
Chain of Retinoic acid receptor alpha (Homo sapiens) (P10276 whole entry, looked up): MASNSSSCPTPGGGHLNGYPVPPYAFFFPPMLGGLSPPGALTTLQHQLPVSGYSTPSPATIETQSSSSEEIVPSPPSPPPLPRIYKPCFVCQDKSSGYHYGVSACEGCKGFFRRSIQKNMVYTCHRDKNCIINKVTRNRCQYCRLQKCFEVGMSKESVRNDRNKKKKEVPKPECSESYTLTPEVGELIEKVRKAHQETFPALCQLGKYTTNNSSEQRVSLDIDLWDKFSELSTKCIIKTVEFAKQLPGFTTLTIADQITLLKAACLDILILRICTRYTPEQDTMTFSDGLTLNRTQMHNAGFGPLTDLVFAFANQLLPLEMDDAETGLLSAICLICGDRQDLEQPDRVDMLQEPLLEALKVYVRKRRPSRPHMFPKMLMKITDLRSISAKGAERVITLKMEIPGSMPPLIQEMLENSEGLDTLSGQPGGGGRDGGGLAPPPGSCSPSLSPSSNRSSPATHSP

Active and inactive are the calls of the source. Rule for the calls: active = hit-call score of the fitted dose curve at least 0.9, where 1 is the maximum; inactive = score below 0.9.

One may read the AC50 as the concentration at which the activity in the assay is half-maximal.

Chain of Aryl hydrocarbon receptor (Homo sapiens) (P35869 whole entry, looked up): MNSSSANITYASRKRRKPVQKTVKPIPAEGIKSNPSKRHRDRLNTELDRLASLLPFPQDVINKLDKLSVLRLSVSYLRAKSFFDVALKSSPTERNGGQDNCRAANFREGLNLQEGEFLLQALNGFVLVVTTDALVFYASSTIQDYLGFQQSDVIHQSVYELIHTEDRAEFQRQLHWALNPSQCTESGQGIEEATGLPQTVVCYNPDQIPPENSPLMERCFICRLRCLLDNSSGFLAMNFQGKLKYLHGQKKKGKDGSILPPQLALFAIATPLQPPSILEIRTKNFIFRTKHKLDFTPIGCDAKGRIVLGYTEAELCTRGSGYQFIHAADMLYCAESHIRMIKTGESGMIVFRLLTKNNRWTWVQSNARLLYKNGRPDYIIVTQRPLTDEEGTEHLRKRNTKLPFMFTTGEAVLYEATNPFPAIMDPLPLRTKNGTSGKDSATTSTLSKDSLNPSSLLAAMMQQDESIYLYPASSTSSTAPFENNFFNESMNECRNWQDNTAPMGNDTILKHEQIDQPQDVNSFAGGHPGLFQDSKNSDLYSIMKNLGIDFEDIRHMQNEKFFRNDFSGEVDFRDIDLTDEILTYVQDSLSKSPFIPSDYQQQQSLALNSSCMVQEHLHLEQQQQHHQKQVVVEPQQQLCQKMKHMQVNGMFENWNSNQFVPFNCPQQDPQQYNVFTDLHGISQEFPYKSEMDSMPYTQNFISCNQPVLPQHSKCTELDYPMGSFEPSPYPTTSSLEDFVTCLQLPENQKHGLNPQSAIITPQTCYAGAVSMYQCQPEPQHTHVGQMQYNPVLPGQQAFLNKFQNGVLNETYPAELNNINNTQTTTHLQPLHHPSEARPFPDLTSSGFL

Turning to `c1ccc2scnc2c1`, the compound was classed as inactive in experiment [1], in experiment [2], in experiment [3], in [4], in experiment [6] and in experiment [7]. The compound was called inactive in experiment [8] and in [9]. For the same compound, the AC50 in experiment [5] is 50.8 µM (active).

Regarding `CCCCCC1C(=O)CCC1CC(=O)OC` (configuration not stated), the compound was called inactive in [1], in experiment [2], in experiment [3], in experiment [4], in [5] and in [6]. Also, the result in experiment [7], in experiment [8] and in experiment [9] was inactive.

For the compound `C=CC(C)CCCC(C)(C)O` (configuration not stated), the compound was called inactive in experiment [1], in [2], in experiment [3], in [4], in experiment [5] and in experiment [6]. Also, the compound was classed as inactive in experiment [7], in experiment [8] and in [9].

`OCCCO`: the compound was called inactive in experiment [1], in experiment [2], in experiment [3], in [4], in experiment [5] and in experiment [6]. Moreover, the compound was classed as inactive in experiment [7], in experiment [8] and in experiment [9].

As to `CCCCCCCOC(C)=O`, the compound was classed as inactive in experiment [1], in experiment [2], in experiment [3], in experiment [4], in [5] and in experiment [6]. The compound was classed as inactive in [7], in [8] and in experiment [9].

As to `CC1=CC(O)CC(C)(C)C1` (configuration not stated), the result in experiment [1], in experiment [2], in experiment [3], in experiment [4], in experiment [6] and in experiment [7] was inactive. The compound was classed as inactive in experiment [8] and in experiment [9]. Also, the AC50 in experiment [5] is 44.9 µM (active).

Turning to `CC(C)COC(=O)c1ccccc1`, the compound was called inactive in experiment [1], in [2], in experiment [3], in [4], in experiment [5] and in experiment [6]. In addition, the result in [7], in experiment [8] and in experiment [9] was inactive.

With `CCCCCCCCCCCCS`, the outcome in experiment [1], in experiment [3], in experiment [5], in [7] and in experiment [8] was inactive. Also, the half-maximal activity concentration (AC50) is 24.2 µM (active) in experiment [2], 33.4 µM (active) in experiment [4], 48.8 µM (active) in experiment [6] and 9.11 µM (active) in experiment [9].

Take `c1ccc(Sc2ccccc2)cc1`: the compound was classed as inactive in experiment [1], in [2], in [3], in experiment [4], in [5] and in experiment [6]. The result in [7], in experiment [8] and in experiment [9] was inactive.

With `CC(=O)OC(C)(C)C1CC=C(C)CC1` (configuration not stated), the call in experiment [1], in experiment [2], in [3], in experiment [4], in experiment [6] and in experiment [7] was inactive. For the same compound, the call in [8] and in experiment [9] was inactive. The concentration at half-maximal activity (AC50) in [5] was 8.48 µM (active).

Consider `CCCCCCCCCCCCOCCOS(=O)(=O)O`, for which the compound was classed as inactive in [1], in experiment [2], in experiment [3], in experiment [4], in [5] and in experiment [6]. Further, the compound was called inactive in [7], in experiment [8] and in experiment [9].

As for `CCCCC1CCCCC(=O)O1` (configuration not stated), the outcome in [1], in experiment [2], in experiment [3], in experiment [4], in [5] and in experiment [6] was inactive. The compound was classed as inactive in [7], in experiment [8] and in experiment [9].

Turning to `O=C(OCc1ccccc1)c1ccccc1O`, the call in experiment [1], in [2], in experiment [7] and in [9] was inactive. The AC50 in [3] was 64.1 µM (active); in experiment [4] it was 55.1 µM (active); in experiment [5], 61.9 µM (active); in [6], 111 µM (active); in [8], 133 µM (active).

As to `C=C(C)C(=O)OCCC[Si](OC)(OC)OC`, the result in [1], in [2], in [3], in experiment [4], in experiment [5] and in experiment [6] was inactive. Besides, the call in experiment [7], in experiment [8] and in [9] was inactive.

For the compound `CCCCCCCCCO`, the compound was called inactive in [1], in experiment [2], in experiment [3], in experiment [4], in experiment [5] and in experiment [6]. The outcome in [7], in experiment [8] and in experiment [9] was inactive.

As for `CCOC(=O)CC1(C)OCC(C)O1` (configuration not stated), the compound was called inactive in experiment [1], in [2], in experiment [3], in experiment [4], in [5] and in experiment [6]. For the same compound, the call in experiment [7], in [8] and in [9] was inactive.

In the case of `CCO[Si](CC)(OCC)OCC`, the compound was called inactive in experiment [1], in experiment [2], in experiment [3], in [5], in [6] and in experiment [7]. Further, the compound was classed as inactive in experiment [8] and in experiment [9]. Besides, in [4], the AC50 was 155 µM (active).

For the compound `CCCC1CCC(=O)CC1`, the compound was classed as inactive in experiment [1], in experiment [2], in experiment [3], in experiment [4], in [7] and in experiment [8]. The half-maximal activity concentration (AC50) in experiment [5] was 44.4 µM (active).

As for `CC1COC(=O)O1` (configuration not stated), the call in [1], in experiment [2], in [3], in experiment [4], in experiment [5] and in [7] was inactive. Further, in [8], the compound was classed as inactive.

Take `NCCN1CCNCC1`: the call in experiment [1], in experiment [2], in experiment [3], in experiment [4], in [5] and in [7] was inactive. Moreover, the result in [8] and in [9] was inactive.

Regarding `O=C(O)c1cccc(Cl)n1`, the outcome in experiment [1], in experiment [2], in experiment [3], in experiment [4], in experiment [5] and in experiment [7] was inactive. Also, the call in experiment [8] and in experiment [9] was inactive.

For `CCCCCCCCCCOC(=O)c1ccccc1C(=O)OCCCCCCCC`, the result in experiment [1], in experiment [2], in experiment [3], in [4], in experiment [5] and in experiment [7] was inactive. In experiment [8], the outcome was inactive.

Consider `N=C1N=C(N)c2ccccc21`, for which the compound was called inactive in [1], in experiment [2], in experiment [3], in experiment [5], in experiment [7] and in [8]. Moreover, the concentration at half-maximal activity (AC50) in experiment [4] was 100 µM (active).

Turning to `CC(=O)c1ccc(C)cc1`, the result in [1], in experiment [2], in experiment [3], in experiment [4], in experiment [5] and in [7] was inactive. In addition, the compound was called inactive in [8].

For the compound `CCCCCC1CCC(=O)O1` (configuration not stated), the call in experiment [1], in experiment [2], in experiment [3], in experiment [4], in [6] and in experiment [7] was inactive. In [8], the call was inactive.

Consider `COC(=O)c1ccc(C(=O)OC)cc1`, for which the call in experiment [1], in [2], in [3], in [4], in experiment [5] and in experiment [7] was inactive. The compound was classed as inactive in [8] and in experiment [9].

Turning to `Nc1cc([N+](=O)[O-])ccc1C(=O)O`, the outcome in [1], in [2], in experiment [3], in experiment [4], in experiment [7] and in [8] was inactive. In experiment [9], the outcome was inactive. Besides, in experiment [5], the half-maximal activity concentration (AC50) is 20.3 µM (active).

The record behind these values is PubChem BioAssay (EPA / NIEHS).
